The source of these data is PubChem BioAssay (NCATS).

Each structure is given as a SMILES string. Unmarked numbers belong to inactive results. Inconclusive results are not listed. Calls of active or inactive are those of the source. Unless noted, calls follow the shape of the dose curve; as a rule, active = well fitted curve in either direction with a large enough effect (not every such curve was filed as active); inconclusive = small, poorly fitted or top-dose-only effect, or another doubt; inactive = flat fitted curve, though single readings scatter.

The nature of test [1]: AP1 Signaling Pathway (AID 357).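 Also: ME-180 reporter cells stimulated with EGF at its EC50 level; % is scaled to controls: 0 for no effect and ±100 for the full control effect.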 Particulars: ME-180 AP-1-bla reporter, EGF-induced, beta-lactamase ratio, 5 h; at 17.2 µM (top of the series) unless noted. In outline: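 First, ME-180 AP-1-bla cells were cultured overnight at 37 °C in low-serum Opti-MEM. Next, titrated compounds with EC50 EGF were incubated 5 hours. Finally, CCF4 was added for 2.5 hours and the 460/530 nm ratio recorded.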

A short description of test [2]: NFAT Signaling Pathway (AID 444).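 Also: carbachol stimulus at about its EC50 of 1 µM final; % is scaled to controls: 0 for no effect and ±100 for the full control effect.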 The conditions noted are these: Jurkat NFAT-bla M1, carbachol, beta-lactamase ratio, 5 h; at 17.2 µM (top of the series) unless noted. The procedure, abridged: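 Jurkat cells carrying an NFAT-driven β-lactamase reporter and co-transfected muscarinic M1 receptor were treated with compound plus carbachol (1 uM final, an EC50 level) for 5 h at 37 °C. CCF4 loading followed for 1 h at RT; 460/530 nm ratio gave %activity.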

Test [3] can be described thus: Stat Signaling Pathway (AID 446).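 Also: ME-180 cervical cancer cells given 40 pM IL-6 alongside compound; SIE-controlled beta-lactamase reporter measured as 460/530 nm FRET emission ratio; % is scaled to controls: 0 for no effect and ±100 for the full control effect.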 Particulars: ME-180 SIE beta-lactamase reporter, IL-6 stimulated, 5 h; at 17.2 µM (top of the series) unless noted. In outline:
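Screening format detects activators and inhibitors alike: ME-180 SIE-bla cells stimulated at 40 pM IL-6 for 5 hrs with compound, then dual-emission beta-lactamase read at 405 nm excitation.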

In test [4] the target is Glucocorticoid receptor (Homo sapiens) (UniProt P04150). The experiment in a line: GR-GFP Redistribution (AID 450;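 active = compounds whose dose series gives a full or clear partial fitted curve of increased nuclear translocation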; also: potency is read from the fitted curve at half-maximal effect).
Glucocorticoid receptor (Homo sapiens), sequence (P04150 whole entry, looked up): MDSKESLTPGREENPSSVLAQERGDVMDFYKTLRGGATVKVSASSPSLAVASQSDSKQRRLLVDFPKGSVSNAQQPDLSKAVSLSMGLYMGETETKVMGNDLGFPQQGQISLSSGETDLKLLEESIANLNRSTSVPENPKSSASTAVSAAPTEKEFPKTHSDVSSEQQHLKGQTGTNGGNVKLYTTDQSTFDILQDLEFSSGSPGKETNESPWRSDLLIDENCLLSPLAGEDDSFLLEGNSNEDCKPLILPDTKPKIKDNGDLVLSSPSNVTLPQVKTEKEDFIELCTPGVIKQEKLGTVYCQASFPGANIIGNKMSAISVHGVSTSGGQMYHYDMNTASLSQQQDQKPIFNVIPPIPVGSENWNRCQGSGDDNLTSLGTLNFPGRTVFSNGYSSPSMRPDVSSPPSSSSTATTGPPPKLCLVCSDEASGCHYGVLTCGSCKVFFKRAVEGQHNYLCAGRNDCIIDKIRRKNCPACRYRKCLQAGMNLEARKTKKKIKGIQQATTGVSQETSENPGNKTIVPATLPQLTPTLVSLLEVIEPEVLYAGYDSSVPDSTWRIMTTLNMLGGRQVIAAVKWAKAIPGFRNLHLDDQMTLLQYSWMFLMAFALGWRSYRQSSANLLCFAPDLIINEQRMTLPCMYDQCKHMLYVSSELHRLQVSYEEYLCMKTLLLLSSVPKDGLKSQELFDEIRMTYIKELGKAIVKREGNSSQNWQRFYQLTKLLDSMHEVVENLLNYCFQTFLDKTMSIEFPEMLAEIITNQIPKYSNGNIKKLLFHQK

As to `Cc1nnc(N2CCCCC2)c2ccccc12`, the activity change, negative = inhibition in test [1] was -1.88%; in test [2], 13.3%. For the same molecule, the activity, negative = inhibition in test [3] is -8.53%. Further, the Potency in test [4] is above 20.6 µM.
As for `COc1ccc2[nH]c(C)c(C(=O)CN3CCc4cc(OC)c(OC)cc4C3)c2c1`, the activity change, negative = inhibition in test [1] is -11.9%; in test [2] it was 1.37%. Also, in test [3], the activity, negative = inhibition is 4.19%. The Potency in test [4] was above 20.6 µM.
For `O=c1c2c3c(sc2nc2n1CCCS2)CCCC3` the same measures were -22.8%, -17.4%, 1.96% and above 20.6 µM.
Regarding `COc1cccc(Cn2c(NCc3ccco3)nc3c2c(=O)n(C)c(=O)n3C)c1`, the activity change, negative = inhibition in test [1] is -11%; in test [2], -5%. For the same molecule, in test [3], the activity, negative = inhibition is -24.4%. Moreover, the Potency in test [4] is above 20.6 µM.
For `Cn1c(=O)c2c(nc(NCC(O)CO)n2CCc2ccccc2)n(C)c1=O` (stereo not given), the activity change, negative = inhibition in test [1] is 8.87%; in test [2] it was -3.8%. Besides, the activity, negative = inhibition in test [3] was 1.91%. Also, in test [4], the Potency is above 20.6 µM.
For `CSC1=C(C#N)C(c2ccc(C)s2)CC(=O)N1` (stereo not given) the same measures were -7.45%, -2.53%, 7.78% and above 20.6 µM.
The corresponding values for `Cc1cc(=O)oc(C)c1C(=O)NCC1CCCO1` (stereo not given) are 2.9%, -0.802%, 1.38% and above 20.6 µM.
Consider `CCc1cc(=O)oc2cc(C)c(CN3CCCC(C)C3)c(O)c12` (stereo not given), for which the values for the activity change, negative = inhibition in test [1] and in test [2] were 1.74% and -12.2%, respectively. For the same molecule, the activity, negative = inhibition in test [3] was -15.7%. Further, in test [4], the Potency is above 20.6 µM.
With `CC1CN(C2CCN(S(=O)(=O)c3ccccc3)CC2)CC(C)O1` (stereo not given), the activity change, negative = inhibition in test [1] was 2.07%; in test [2] it was -20.4%. In addition, the activity, negative = inhibition in test [3] is 2.46%. The Potency in test [4] is above 20.6 µM.
Regarding `CC(=O)O[C@@]12CO[C@@H]1C[C@H](O)[C@@]1(C)C(=O)[C@H](O)C3=C(C)[C@@H](OC(=O)[C@H](O)[C@@H](NC(=O)OC(C)(C)C)c4ccccc4)C[C@](O)([C@@H](OC(=O)c4ccccc4)[C@H]21)C3(C)C`, the activity change, negative = inhibition in test [1] was -3.46%; in test [2], 29.1%. In addition, the activity, negative = inhibition in test [3] was -5.76%. For the same molecule, the Potency in test [4] was above 20.6 µM.
As for `CCOC(=O)c1cnc(SC2CC(=O)N(c3cccc(OC)c3)C2=O)nc1N` (stereo not given), the activity change, negative = inhibition in test [1] is -16%; in test [2], -6.66%. For the same molecule, the activity, negative = inhibition in test [3] was -12.1%. Besides, the Potency in test [4] is above 20.6 µM.
For `O=C1C=C(O)CC(c2ccco2)C1` (stereo not given), the activity change, negative = inhibition in test [1] was 10.5%; in test [2] it was -7.18%. Further, the activity, negative = inhibition in test [3] is 3.18%. Besides, the Potency in test [4] was above 20.6 µM.
For `COc1cccc(NC(=O)c2cc(C(=O)Nc3cccc(OC)c3)n(C)n2)c1` the same measures were -12.7%, -14.3%, -3.92% and above 20.6 µM.
For `O=S(=O)(c1ccccc1)N1CCC(N2CCN(c3ccccc3)CC2)CC1` the same measures were -9.33%, 6.66%, 5.78% and above 20.6 µM.
The corresponding values for `Cc1c(C=NCCOCc2ccccc2)cnn1C` are -2.81%, -4.41%, 12.4% and above 20.6 µM.
As to `CCOC(=O)c1c(-c2cccs2)csc1NC(=O)CCCC(=O)O`, the activity change, negative = inhibition is -7.6% in test [1] and -2.47% in test [2]. For the same molecule, the activity, negative = inhibition in test [3] is -0.962%. The Potency in test [4] is above 20.6 µM.
Regarding `CN1CCN(/C=N/c2sc3c(c2C#N)CCCCC3)CC1`, the activity change, negative = inhibition in test [1] was 4.68%; in test [2], 11.9%. For the same molecule, the activity, negative = inhibition in test [3] was -3.82%. Moreover, the Potency in test [4] was above 20.6 µM.
As to `Cc1ccc(NC(=O)c2cc(N3CCOCC3)nc3ccccc23)cc1`, the activity change, negative = inhibition was -15.5% in test [1] and 19.3% in test [2]. For the same molecule, in test [3], the activity, negative = inhibition is -12.2%. Moreover, in test [4], the Potency is above 20.6 µM.
In the case of `O=C(O)c1c[nH]c2ccc(S(=O)(=O)N3CCOCC3)cc12`, the activity change, negative = inhibition in test [1] is 13.4%; in test [2] it was -7.03%. The activity, negative = inhibition in test [3] is 6.65%. In test [4], the Potency is above 20.6 µM.
For `COc1ccc(C2/C(=C(/O)c3ccccc3)C(=O)C(=O)N2c2ncccn2)cc1OC` (stereo not given), the activity change, negative = inhibition is -3.2% in test [1] and -4.09% in test [2]. The activity, negative = inhibition in test [3] was -0.726%. In test [4], the Potency is above 20.6 µM.
The corresponding values for `N#Cc1c(N)sc(=S)c2c1CCCCC2` are 10.8%, -12.9%, -20.4% and above 20.6 µM.
For `CC(=O)c1c(C)c2c(n1CCN(C)C)CCCC2`, the values for the activity change, negative = inhibition in test [1] and in test [2] were 123% [activator] (active) and -7.5%, respectively. The activity, negative = inhibition in test [3] is 9.43%. For the same molecule, in test [4], the Potency is above 20.6 µM.
For `Cn1ncc2nc[nH]c(=O)c21` the same measures were 0.993%, -1.7%, 7.35% and above 20.6 µM.
With `COc1ccc(/C(O)=C2/C(=O)C(=O)N(c3nc(C)c(C)s3)C2c2ccco2)cc1` (stereo not given), the activity change, negative = inhibition in test [1] is -13.8%; in test [2], 21.3%. The activity, negative = inhibition in test [3] is -14.6%. In addition, the Potency in test [4] is above 20.6 µM.
For `Cc1nc(SC2C=CS(=O)(=O)C2)n[nH]1` (stereo not given) the same measures were 5.25%, 11.6%, 2.19% and above 20.6 µM.
For the molecule `COc1ccc(Cn2c(CCCO)nc3ccccc32)cc1OC`, the activity change, negative = inhibition in test [1] was -8.44%; in test [2], 3.22%. The activity, negative = inhibition in test [3] was -4.44%. The Potency in test [4] is above 20.6 µM.
For `CCc1nc(NCCN2CCOCC2)c(C#N)c2c1CCCC2` the same measures were -11.1%, -20.4%, 6.43% and above 20.6 µM.
`CCC(c1c(C)n(C)n(-c2ccccc2)c1=O)c1c(C)n(C)n(-c2ccccc2)c1=O`: the activity change, negative = inhibition in test [1] is 6.29%; in test [2] it was 9.43%. For the same molecule, in test [3], the activity, negative = inhibition is 10.1%. Also, the Potency in test [4] is above 20.6 µM.
The corresponding values for `COc1ccc(C(=O)NCC(=O)n2nc(C)cc2C)cc1OC` are 6.38%, -1.54%, 16.4% and above 20.6 µM.
For `CCOC(=O)CSC1=C(C#N)C(c2ccc(C)cc2)C(C(=O)OC)C(=O)N1` (stereo not given) the same measures were 8.51%, 6.97%, -7.08% and above 20.6 µM.
Regarding `CCCCC(=O)NC(Nc1ccc(C)cn1)(C(=O)OCC)C(F)(F)F` (stereo not given), the activity change, negative = inhibition was 6.8% in test [1] and -3.17% in test [2]. The activity, negative = inhibition in test [3] is -20.4%. For the same molecule, the Potency in test [4] is above 20.6 µM.
The corresponding values for `Cn1c(=O)c2c(nc(NCCCO)n2Cc2cccc(C(F)(F)F)c2)n(C)c1=O` are 8.4%, 7.97%, -3.72% and above 20.6 µM.
The corresponding values for `CSC(=Nc1ccccc1)C1=C(O)COC1=O` are 3.1%, 4.52%, -5.43% and above 20.6 µM.
On to `O=C(NC1(C(F)(F)F)C(=O)Nc2c1c(=O)[nH]c(=O)n2-c1ccccc1)c1cccnc1` (stereo not given), for which the results for the activity change, negative = inhibition in test [1] and in test [2] were -3.2% and 8.45%, respectively. In addition, in test [3], the activity, negative = inhibition is 3.92%. The Potency in test [4] is above 20.6 µM.
Take `O=c1c(-c2ccc(Cl)cc2)[n+]([O-])c2ccccc2n1O`: the activity change, negative = inhibition in test [1] was -1.42%; in test [2] it was -15.3%. The activity, negative = inhibition in test [3] was -2.31%. Also, the Potency in test [4] was above 20.6 µM.
Take `O=S1(=O)C[C@@H](N2CCOCC2)[C@H](N2CCOCC2)C1`: the activity change, negative = inhibition was -10.3% in test [1] and 6.36% in test [2]. For the same molecule, the activity, negative = inhibition in test [3] is -4.63%. In addition, the Potency in test [4] is above 20.6 µM.
The corresponding values for `C=CCOc1ccc(C2/C(=C(\O)c3ccc(F)cc3)C(=O)C(=O)N2CCCN(C)C)cc1` (stereo not given) are 4.74%, -5.15%, 17% and above 20.6 µM.
The corresponding values for `CCn1c(SCC(=O)O)nc2sc3c(c2c1=O)CCC3` are 5.13%, -8.87%, -5.86% and above 20.6 µM.
For `Cc1nc(=O)c(-c2ccccc2)c(C)n1-c1ccc(S(N)(=O)=O)cc1` the same measures were 7.15%, -1.07%, 7.76% and above 20.6 µM.
As for `CCC(CC)C1C(C#N)=C(N)Oc2n[nH]c(C)c21` (stereo not given), the activity change, negative = inhibition in test [1] was -22.7%; in test [2], -13.2%. The activity, negative = inhibition in test [3] was -16.5%. Also, the Potency in test [4] was above 20.6 µM.
In the case of `CN1CCc2c(sc3c2C(=O)NC(c2ccco2)N3)C1` (stereo not given), the values for the activity change, negative = inhibition in test [1] and in test [2] were -0.778% and -3.54%, respectively. Moreover, the activity, negative = inhibition in test [3] was 23.6%. In addition, in test [4], the Potency is above 20.6 µM.
As to `O=C(NCc1cccnc1)NC(C(F)(F)F)C(F)(F)F`, the activity change, negative = inhibition in test [1] is 12.5%; in test [2], 2.52%. Besides, the activity, negative = inhibition in test [3] is 8.58%. For the same molecule, the Potency in test [4] is above 20.6 µM.
The corresponding values for `COC(=O)c1nn2c(C(F)(F)F)cc(-c3ccc(Br)o3)nc2c1Br` are 0.345%, -16.6%, 0.255% and above 20.6 µM.
The corresponding values for `CC(NC(=O)Nc1cccnc1)(C(F)(F)F)C(F)(F)F` are -12.1%, -11.5%, -3.14% and above 20.6 µM.
Consider `Cc1c(NC(=O)C(CC(=O)O)NCc2ccco2)c(=O)n(-c2ccccc2)n1C` (stereo not given), for which the activity change, negative = inhibition in test [1] was -3.94%; in test [2], 5.18%. In addition, the activity, negative = inhibition in test [3] is 1.34%. Also, the Potency in test [4] is above 20.6 µM.
The corresponding values for `CC(=O)C1=C(O)C(=O)N(c2ccc(Br)cn2)C1c1ccccc1F` (stereo not given) are -1.6%, 1.82%, -16.8% and above 20.6 µM.
For `CCOc1ccc(N=C(NC#N)SCC(=O)NC2CC2)cc1` the same measures were -3.71%, -22.1%, -16.7% and above 20.6 µM.
For `C/C(=N/n1cnnc1)c1cccnc1` the same measures were -1.84%, -0.807%, 16.1% and above 20.6 µM.
With `O=C(CN1CCc2[nH]c3ccccc3c2C1)N1CCCCC1`, the activity change, negative = inhibition was -7.36% in test [1] and -20.1% in test [2]. Further, in test [3], the activity, negative = inhibition is 4.96%. The Potency in test [4] is above 20.6 µM.
For `Nc1ccc2[nH]ncc2c1` the same measures were 5.98%, -1.96%, -0.564% and above 20.6 µM.
